Data taken from PubChem BioAssay (NCATS).
Values joined by “and” are separate entries in the source; they are usually repeats but may differ in a detail not shown here. Equal values may be shown once. Inconclusive results are not listed. Active and inactive are the calls of the source. Unless noted, the call rests on the fitted dose curve; in most records, active means well fitted curve in the direction sought with a large enough effect; inconclusive means small, poorly fitted or top-dose-only effect, or another doubt; inactive means no such curve, though single readings can be large; an effect the other way counts as inactive or inconclusive.

Legend:
[1] = Cellular Toxicity (caspase-3) Jurkat (AID 655); conditions: Jurkat caspase-3 activation, luminescence; caspase-3 activation: at 92.2 µM (top of the series), DMSO = 0%, tamoxifen = 100%;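 further: cells exposed to compound for 16 h at 37 °C before reading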
Outline: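 Caspase 3/7 activation is scored as increased luminescence in Jurkat cells cultured with compound for 16 hours in complete medium. AC50 values come from Hill fits of qHTS concentration-response data normalized to DMSO and 100 uM tamoxifen controls.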

[2] = MultiTox-Fluor Cytotoxicity Assay - LYMP1-003 - Live Cells (AID 962);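 further: cells exposed to compound for 16 hours at 37 °C; 0% = DMSO only and full loss = 92 µM tetraoctylammonium bromide; cytotoxic hits lower the live-cell protease signal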
Outline: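 Live-cell protease activity (GF-AFC substrate, 405/510 nm, 60 min at room temperature) after 16 h, 37 C compound exposure of human lymphoblastoid LYMP1-003 cells; concentration-response fitted to the Hill equation for AC50.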

[3] = Cell Viability - LYMP1-003 - Assay at 24 hr (AID 963);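 further: plate controls were DMSO only for no effect and tetraoctylammonium bromide positive control for full effect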
Outline: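 Concentration-response qHTS: ATP loss measured by CellTiter-Glo luminescence after 24 h compound exposure at 37 C. Cells were LYMP1-003 human lymphoblastoid, 2500 per well. AC50 derived via standard Hill equation modeling.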

[4] = Cell Viability - LYMP1-003 - Assay at 40 hr (AID 964); further: on the % scale 0 is the no-effect control and ±100 the full control effect; nearly all actives have a fitted effect of over 60% in size
Outline: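 Viability is taken as cellular ATP, read by CellTiter-Glo luminescence after 40 h of compound exposure at 37 C. Cells: human lymphoblastoid line LYMP1-003 at 2500/well; AC50 values derived by Hill-equation fitting of concentration-response data.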

[5] = Cell Viability - LYMP2-003 (AID 965);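 further: cells exposed to compounds for 24 h before reading; 0% = DMSO only and full effect = 92 µM tetraoctylammonium bromide; nearly all actives have a fitted effect of over 50% in size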
Outline: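 Acute cytotoxicity is scored as a concentration-dependent drop in intracellular ATP, measured by luciferase luminescence in human lymphoblastoid cells treated for 24 hours at 37 C. AC50 values derive from Hill-equation modelling.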

[6] = Cell Viability - LYMP2-004 (AID 966);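 further: plate controls were DMSO only for no effect and tetraoctylammonium bromide control for full effect; nearly all actives have a fitted effect of over 65% in size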
Outline: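 AC50 values come from Hill modelling of concentration-dependent loss of intracellular ATP, measured by CellTiter-Glo luminescence. Human LYMP2-004 lymphoblastoid cells (2500/well) were exposed to compound for 24 h at 37 C.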

[7] = Cell Viability - LYMP2-017 (AID 972); further: on the % scale 0 is the no-effect control and ±100 the full control effect; nearly all actives have a fitted effect of over 55% in size
Outline: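 CellTiter-Glo luminescence (cellular ATP, 30 min RT) measured cytotoxicity after 24 hr compound treatment at 37 C. Cells were a human lymphoblastoid line, LYMP2-017, plated at 2500/well and incubated 5 hr first; concentration-response fitted with Hill equation for AC50.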

[8] = Cell Viability - LYMP2-019 (AID 973);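 further: 0% = DMSO alone and full effect = 92 µM tetraoctylammonium bromide; nearly all actives have a fitted effect of over 55% in size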
Outline: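 AC50 values come from Hill-equation fits of luminescent intracellular ATP (CellTiter-Glo, 30 min, room temperature) following 24 h compound exposure at 37 C. Cells: LYMP2-019 lymphoblastoid line, 2500 per well, in complete culture medium.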

[9] = Cell Viability - LYMP2-025 (AID 976);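 further: plate controls were DMSO only for no effect and tetraoctylammonium bromide control for full effect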
Outline: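 Cytotoxicity read as loss of intracellular ATP (luciferase luminescence) after 24 h compound treatment at 37 C. Uses LYMP2-025 lymphoblastoid cells in 1536-well format; Hill-equation modelling gives AC50; tetraoctylammonium bromide as positive control.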

[10] = Cell Viability - LYMP2-007 (AID 979);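 further: cells exposed to compound for 24 h before reading; 0% = DMSO only and the negative end = 92 µM tetraoctylammonium bromide; nearly all actives have a fitted effect of over 60% in size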
Outline: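 AC50 values come from Hill-equation fits of luminescent intracellular ATP (CellTiter-Glo, 30 min, room temperature) following 24 h compound exposure at 37 C. Cells: LYMP2-007 lymphoblastoid line, 2500 per well, in complete culture medium.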

[11] = Cell Viability - LYMP2-008 (AID 980); further: on the % scale 0 is the no-effect control and ±100 the full control effect; nearly all actives have a fitted effect of over 60% in size
Outline: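 Cytotoxicity determined from ATP-dependent luciferase luminescence (CellTiter-Glo) following 24 h compound exposure of human lymphoblastoid LYMP2-008 cells at 37 C. Concentration-response data fitted to the Hill equation to give AC50.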

[12] = Cell Viability - LYMP2-012 (AID 982);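 further: cellular ATP by luciferase luminescence where a drop means cytotoxicity; cells exposed to compound for one day before reading; 0% = DMSO only and full loss = 92 µM tetraoctylammonium bromide; nearly all actives have a fitted effect of over 55% in size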
[13] = Cell Viability - LYMP2-014 (AID 983);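 further: plate controls were DMSO only for no effect and 92 µM tetraoctylammonium bromide for full effect; nearly all actives have a fitted effect of over 50% in size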
Outline: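 Intracellular ATP loss, read by luciferase luminescence, measures acute cytotoxicity after 24 h compound exposure of lymphoblastoid LYMP2-014 cells (2500/well, 37 C). Concentration-response data fitted to the Hill equation for AC50.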

[14] = Cell Viability - LYMP2-018 (AID 985);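 further: plate controls were DMSO only for no effect and tetraoctylammonium bromide at 92 µM for full effect; nearly all actives have a fitted effect of over 50% in size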
Outline: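 Viability read as CellTiter-Glo luminescence (cellular ATP) after 24 hr compound exposure at 37 C of 2500 LYMP2-018 lymphoblastoid cells/well, pre-plated 5 hr. Hill-equation modelling gave AC50.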

[15] = Cell Viability - LYMP1-002 - Assay at 40 hr (AID 994);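 further: 0% = DMSO only and full inhibition = 92 µM tetraoctylammonium bromide; nearly all actives have a fitted effect of over 60% in size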
Outline: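 Cytotoxicity was read as loss of cellular ATP (CellTiter-Glo luminescence) after 40 hr compound exposure at 37 C of 2500 LYMP1-002 lymphoblastoid cells per well. Concentration-response data were fitted with the standard Hill equation to give AC50.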

[16] = qHTS assay for small molecule agonists of retinoid X receptor alpha signaling (AID 588544; calls by dose curve;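 on activation: 0% = DMSO basal wells and 100% = reference agonist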); conditions: HEK293T RXRa-UAS-bla, beta-lactamase reporter, 18 h; 530 nm emission
[17] = biological target: Retinoic acid receptor RXR-alpha (Homo sapiens) (UniProt P19793); assay: as above
[18] = qHTS assay for small molecule antagonists of retinoid X receptor alpha signaling (AID 588546); conditions: HEK293T RXRa-UAS-bla, beta-lactamase ratio, antagonist mode; measured here: W530 green channel, cytotoxicity proxy;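 further: cells stimulated with 9-cis-retinoic acid as agonist; on the % scale 0 is the no-effect control and ±100 the full control effect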
Outline: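 Beta-lactamase reporter inhibition, read as CCF4 fluorescence ratio (ex 405, em 460/530 nm) after 2 h at RT. HEK293T UAS-bla cells, 2500/well, were stimulated with 9-cis-RA at 500 or 100 nM final alongside test compound for 18 h at 37 C.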

[19] = qHTS assay for small molecule antagonists of the retinoid-related orphan receptor gamma (ROR-gamma) signaling pathway - cell viability counter screen (AID 720652; active means well fitted curve in the direction sought with a large enough effect in the repeat runs; an effect the other way counts as inactive or inconclusive;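 further: CHO reporter cells with doxycycline-induced ROR-gamma expression; compound exposure lasted 16 hr before ATP read; on the % scale 0 is the no-effect control and ±100 the full control effect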)
Outline: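 Cytotoxicity counter screen: intracellular ATP (CellTiter-Glo luminescence) measured in the doxycycline-induced CHO RORE-luciferase reporter line after 16 hr compound exposure at 37 C, 5% CO2.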

[20] = Cell Viability - SH-SY5Y (AID 544); conditions: SH-SY5Y neuroblastoma cell viability; viability change, negative = cytotoxic: at 92.2 µM (top of the series);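 further: cells exposed to compound for 40 hours; nearly all actives have a fitted effect of over 55% in size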
Outline: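 Cytotoxicity measured via ATP-dependent luciferase luminescence (CellTiter-Glo) following 40 h, 37 °C exposure of 1500 SH-SY5Y cells per well. Concentration-response data were fitted with the standard Hill equation to give AC50.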

Chain of Retinoic acid receptor RXR-alpha (Homo sapiens) (P19793 whole entry, looked up): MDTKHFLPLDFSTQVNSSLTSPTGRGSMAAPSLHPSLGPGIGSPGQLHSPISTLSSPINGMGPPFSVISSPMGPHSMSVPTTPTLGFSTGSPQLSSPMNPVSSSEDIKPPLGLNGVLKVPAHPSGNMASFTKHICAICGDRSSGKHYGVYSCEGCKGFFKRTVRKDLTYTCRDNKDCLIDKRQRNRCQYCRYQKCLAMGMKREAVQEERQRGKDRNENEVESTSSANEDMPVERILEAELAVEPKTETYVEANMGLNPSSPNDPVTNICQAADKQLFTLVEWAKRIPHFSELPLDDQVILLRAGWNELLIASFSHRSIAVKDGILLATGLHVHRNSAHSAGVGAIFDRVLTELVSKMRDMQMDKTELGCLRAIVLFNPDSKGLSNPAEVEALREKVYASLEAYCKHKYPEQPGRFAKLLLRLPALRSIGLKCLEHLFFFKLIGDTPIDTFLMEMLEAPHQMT

CNC(=O)O/N=C/C(C)(C)S(C)=O (stereo unspecified)
inactive: caspase-3 activation [1] 0.627% | outcome [2] | outcome [3] | Potency [4] | Potency [5] | Potency [6] | Potency [7] | Potency [8] | Potency [9] | Potency [10] | Potency [11] | Potency [12] | Potency [13] | Potency [14] | Potency [15] | outcome [17] | Potency [19]
-10.1% and 0.325%: max response [18]
-20.3% and 7.58%: max response [16]

Cc1ccc([N+](=O)[O-])cc1
-18.4%: max response [16]
inactive: Potency [20] | caspase-3 activation [1] -0.655% | outcome [2] | outcome [3] | Potency [4] | Potency [5] | Potency [6] | Potency [7] | Potency [8] | Potency [9] | Potency [10] | Potency [11] | Potency [12] | Potency [13] | Potency [14] | Potency [15] | outcome [17] | Potency [19]
1.21%: max response [18]

O=C(Cl)c1ccccc1F
-4.19%: max response [18]
6.73%: max response [16]
inactive: Potency [20] | caspase-3 activation [1] 2.05% | outcome [2] | outcome [3] | Potency [4] | Potency [5] | Potency [6] | Potency [7] | Potency [8] | Potency [9] | Potency [10] | Potency [11] | Potency [12] | Potency [13] | Potency [14] | Potency [15] | outcome [17] | Potency [19]

CCOC(=O)CC(SP(=O)(OC)OC)C(=O)OCC (stereo unspecified)
7.78% and 5.62%: max response [18]
inactive: caspase-3 activation [1] 1.26% | outcome [2] | outcome [3] | Potency [4] | Potency [5] | Potency [6] | Potency [7] | Potency [8] | Potency [9] | Potency [10] | Potency [11] | Potency [12] | Potency [13] | Potency [14] | Potency [15] | outcome [17] | Potency [19]
9.41% and -5.43%: max response [16]

C=C(Cl)CSC(=S)N(CC)CC
-16.2%: max response [16]
inactive: Potency [20] | caspase-3 activation [1] 1.37% | outcome [2] | outcome [3] | Potency [4] | Potency [6] | Potency [9] | Potency [10] | Potency [12] | Potency [15] | outcome [17] | Potency [19]
-2.71%: max response [18]

O=NN1CCCCC1
-1.5%: max response [18]
5.16%: max response [16]
inactive: Potency [20] | caspase-3 activation [1] 1.18% | outcome [2] | outcome [3] | Potency [4] | Potency [5] | Potency [6] | Potency [7] | Potency [8] | Potency [9] | Potency [10] | Potency [11] | Potency [12] | Potency [13] | Potency [14] | Potency [15] | outcome [17] | Potency [19]

Oc1ccc(Cl)c(Cl)c1
-0.477%: max response [18]
inactive: Potency [20] | caspase-3 activation [1] -1.55% | outcome [2] | outcome [3] | Potency [4] | Potency [5] | Potency [6] | Potency [7] | Potency [8] | Potency [9] | Potency [10] | Potency [11] | Potency [12] | Potency [13] | Potency [14] | Potency [15] | outcome [17] | Potency [19]
-8.76%: max response [16]

O=C(Cc1ccccc1)OCc1ccccc1
10.7%: max response [16]
8.24%: max response [18]
inactive: Potency [20] | caspase-3 activation [1] 3.55% | outcome [2] | outcome [3] | Potency [4] | Potency [5] | Potency [6] | Potency [7] | Potency [8] | Potency [9] | Potency [10] | Potency [11] | Potency [12] | Potency [13] | Potency [14] | Potency [15] | outcome [17] | Potency [19]

CC(C)(C)c1ccccc1O
-1.25% and -13.7%: max response [16]
inactive: Potency [20] | caspase-3 activation [1] -1.03% | outcome [2] | outcome [3] | Potency [4] | Potency [5] | Potency [6] | Potency [7] | Potency [8] | Potency [9] | Potency [10] | Potency [11] | Potency [12] | Potency [13] | Potency [14] | Potency [15] | outcome [17] | Potency [19]
-15.4% and -14.5%: max response [18]

CCCCCOC(=O)c1ccccc1C(=O)OCCCCC
-5.52%: max response [18]
-10.9% and 3.25%: max response [16]
inactive: Potency [20] | caspase-3 activation [1] 0.132% | outcome [2] | outcome [3] | Potency [4] | Potency [5] | Potency [6] | Potency [7] | Potency [8] | Potency [9] | Potency [10] | Potency [11] | Potency [12] | Potency [13] | Potency [14] | Potency [15] | outcome [17] | Potency [19]

C=CC=O
inactive: caspase-3 activation [1] 13.2% | outcome [2] | outcome [3] | Potency [4] | Potency [5] | Potency [6] | Potency [7] | Potency [8] | Potency [9] | Potency [10] | Potency [11] | Potency [12] | Potency [13] | Potency [14] | Potency [15] | outcome [17] | Potency [19]
-0.594%: max response [16]
active: viability change, negative = cytotoxic [20] -91.6%

O=[N+]([O-])c1ccc(Cl)cc1
inactive: Potency [20] | caspase-3 activation [1] 1.25% | outcome [2] | outcome [3] | Potency [4] | Potency [5] | Potency [6] | Potency [7] | Potency [8] | Potency [9] | Potency [10] | Potency [11] | Potency [12] | Potency [13] | Potency [14] | Potency [15] | outcome [17] | Potency [19]
-17.3% and -9.79%: max response [16]
-1.92% and -4.79%: max response [18]

ClCCBr
-16.9%: max response [16]
-4.86%: max response [18]
inactive: Potency [20] | caspase-3 activation [1] 0.239% | outcome [2] | outcome [3] | Potency [4] | Potency [5] | Potency [6] | Potency [7] | Potency [8] | Potency [9] | Potency [10] | Potency [11] | Potency [12] | Potency [13] | Potency [14] | Potency [15] | outcome [17] | Potency [19]

CCC/C=N/O
inactive: Potency [20] | caspase-3 activation [1] -1.14% | outcome [2] | outcome [3] | Potency [4] | Potency [5] | Potency [6] | Potency [7] | Potency [8] | Potency [9] | Potency [10] | Potency [11] | Potency [12] | Potency [13] | Potency [14] | Potency [15] | outcome [17] | Potency [19]
-21.6%: max response [16]
-10.3%: max response [18]

O=C(O)C(Cl)(Cl)Br
inactive: Potency [20] | caspase-3 activation [1] 1.43% | outcome [2] | outcome [3] | Potency [4] | Potency [5] | Potency [6] | Potency [7] | Potency [8] | Potency [9] | Potency [10] | Potency [11] | Potency [12] | Potency [13] | Potency [14] | Potency [15] | outcome [17] | Potency [19]
1.14%: max response [18]
-15.6%: max response [16]
